# Sfp inh = blocks B. subtilis Sfp PPTase activity; Potency, µM, without a hit: largest response in the series, negative = inhibition, most hits filed as inhibitors; Q9F4F7; Biochemical Sfp PPTase activity, qHTS; hit rate 3.5% among 310,000; AID 1490;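 note: the enzyme is Sfp with the accession as filed and its product quenches rhodamine fluorescence; 0% = enzyme reaction without inhibitor and -100% = no enzyme wells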
#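 Compounds were incubated with enzyme (final 15 nM) for 15 min at room temperature before substrate addition started the reaction. Fluorescence at 525 nm excitation, 598 nm emission was recorded immediately and after 30 minutes.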
# ALOX12 inh = blocks human arachidonate 12S-lipoxygenase; hit rate 1.1% among 580,000; purified 12hLO, xylenol orange hydroperoxide absorbance; AID 1671190; Potency, µM (doses to about 108 µM), without a hit: at the top dose activity change, negative = inhibition, usual class: inhibitors; note: % is set by controls: 0 for no effect and ±100 for the full control effect
#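 Purified human 12hLO at 150 nM in 25 mM Hepes, 0.01% Triton X-100, pH 7.0, preincubated 15 min at room temperature with compound. Reaction started with 40 uM arachidonic acid, 30 min at room temperature. Hydroperoxide measured by Fe-xylenol orange, 573/405 nm absorbance ratio.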
# G9a block = inhibitors of human histone lysine methyltransferase G9a | Q96KQ7 | G9a H3K9 monomethylation, AlphaScreen, 2 h | Potency, µM (titrated, usually from 102 µM), without a hit: at the highest dose activity, negative = inhibition, hits mostly inhibitors | hit rate 8.8% among 350,000; note: % is set by controls: 0 for no effect and ±100 for the full control effect; nearly all actives have a fitted effect of over 75% in size
# Target sequence (Q96KQ7 913-1193 limits assumed): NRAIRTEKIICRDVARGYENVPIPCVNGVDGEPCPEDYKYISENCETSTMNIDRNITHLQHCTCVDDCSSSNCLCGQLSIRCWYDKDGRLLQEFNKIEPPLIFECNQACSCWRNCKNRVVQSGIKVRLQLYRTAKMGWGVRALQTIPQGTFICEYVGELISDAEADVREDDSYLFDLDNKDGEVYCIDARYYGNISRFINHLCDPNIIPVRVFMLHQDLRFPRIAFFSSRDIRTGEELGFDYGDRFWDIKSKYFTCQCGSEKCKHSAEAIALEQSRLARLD
#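 AlphaScreen read-out: biotin-H3K9 peptide (500 nM) methylation by 20 nM enzyme with 20 uM SAM, 2 h at room temperature after 15 min compound preincubation; anti-monomethyl H3K9 antibody plus donor/acceptor beads, 10 min dark.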
# BAZ2B block = BAZ2B (human) inhibition | Q9UIF8 | hit rate 4.4% among 360,000 | AlphaScreen BAZ2B-H3K14Ac peptide displacement | Potency, µM (titrated, usually from 114 µM), for the others: top-dose activity change, negative = inhibition, actives largely listed as inhibitors; note: % is set by controls: 0 for no effect and ±100 for the full control effect; nearly all actives have a fitted effect of over 60% in size
#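 Complex of BAZ2B and biotin-H3K14Ac (50 nM apiece) forms over 30 min at RT, then faces library compounds up to 110 uM for another 30 min; AlphaScreen beads added, 20 min dark incubation, luminescence read.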
# JMJD2A Tudor inh = JMJD2A Tudor domain (human) inhibition | AlphaScreen JMJD2A-Tudor / H3K4me3 peptide binding | Potency, µM (top dose mostly 114 µM), for the others: at the highest dose activity change, negative = inhibition, usual class: inhibitors | hit rate 4.4% among 390,000 | AID 504339; note: % is set by controls: 0 for no effect and ±100 for the full control effect; nearly all actives have a fitted effect of over 50% in size
# HP1b chromo inh = inhibitors of HP1-beta chromodomain binding to methylated histone tails; hit rate 0.56% among 390,000; Potency, µM (series often up to 114 µM), for inactives: at the top dose activity change, negative = inhibition, hits mostly inhibitors; AlphaScreen HP1-beta / biotin-H3K9me3 peptide binding; P83916; note: nearly all actives have a fitted effect of over 70% in size
# Target sequence (P83916 whole entry, looked up): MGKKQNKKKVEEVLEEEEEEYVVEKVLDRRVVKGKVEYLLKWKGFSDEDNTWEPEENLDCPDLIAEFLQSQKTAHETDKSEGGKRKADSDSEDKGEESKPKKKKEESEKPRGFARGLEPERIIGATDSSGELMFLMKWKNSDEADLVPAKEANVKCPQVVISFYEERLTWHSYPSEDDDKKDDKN
#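 Compound inhibition of the preformed complex between 50 nM HP1-beta and 50 nM biotinylated H3K9me3 peptide was read by AlphaScreen. Buffer was PBS pH 7.4 with 0.01% Tween-20. Incubations ran 30 min at room temperature, with 10 ug/mL donor/acceptor beads.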
# Starred values were filed as active, the others as inactive; ? = inconclusive; · = no result given; [ ] = dose if it differs, or a comment. This is a sample that favours compounds with a hit; in the whole collection about 8.7% have one here. Calls come from the whole dose curve; as a rule, active = well fitted curve in the direction sought with a large enough effect; inconclusive = small, poorly fitted or top-dose-only effect, or another doubt; inactive = no such curve, though single readings can be large; an effect the other way counts as inactive or inconclusive. Potency is the fitted concentration of half-maximal effect.
SMILES,Sfp inh,ALOX12 inh,G9a block,BAZ2B block,JMJD2A Tudor inh,HP1b chromo inh
O=S(=O)(N/N=C/c1cccc(OC2CSC2)c1)c1ccccc1,11%,-5%,?,-12%,-23%,-1%
CCCCC(=O)Nc1cccc(C(=O)OCc2cc(=O)n3nc(CCCC)sc3n2)c1,·,-24%,·,·,·,·
NC(=S)N=Nc1ccc(NN=C(N)N)cc1,0.56µM*,?,?,40µM*,11µM*,4µM*
CC(=O)N1c2c(cc(Br)cc2S(=O)(=O)N2CCN(C(=O)c3ccco3)CC2)CC1C (stereo unspecified),22%,0%,?,-1%,22µM*,-10%
O=C(Nc1nnc(Cc2ccccc2)s1)c1cc(=O)c2ccccc2o1,·,7%,·,·,·,·
CCc1ccccc1NC(=O)c1cccc(NC(=O)/C=C/c2ccco2)c1,20µM*,-31%,?,-37%,-27%,-2%
COc1ccc(C)cc1NC(=O)CCn1nc(C)cc1C,·,-13%,-2%[59 µM],50µM*,?,29%
CCN(C(=O)C1CCCCC1)c1nnc(-c2cccnc2)s1,-5%,?,50µM*,?,?,52%
CC1=C(C(=O)OCc2ccccc2)C(c2ccc(Cl)cc2Cl)NC(=O)N1CCCCCC(=O)O (stereo unspecified),-18%,·,?,?,-29%,10%
Cc1ccc(-c2c(NC(=O)CN3CCN(CCO)CC3)oc3ccccc3c2=O)cc1,·,36%,·,·,·,·
Nc1ccc(-c2ccc3ccccc3n2)cc1,-25%,·,19µM*,·,·,·
CCOC(=O)c1c(N)sc(C(=O)Nc2ccccc2F)c1C,14%,12%,3%,-19%,-7%,17%
Cc1cc(-c2ccccc2N)n[nH]1,4%,10%,50µM*,?,-12%,19%
CCOC(=O)c1c(NC(=O)CSc2nc3ccc(C)cc3[nH]2)sc2c1CC(C)(C)NC2(C)C,·,?,45µM*,-39%,?,-14%
Cc1cc(NC(=O)c2ccc3[nH]c(C)c(C)c3c2)ccn1,4%,0%,?,50µM*,-17%,13%
CC1=C[C@@H](CNC(=O)CCCC(=O)O)[C@H](C(C)C)C[C@H]1Cc1nc2ccccc2n1C,·,13%[176 µM],·,·,·,·
C/C(=N\NS(=O)(=O)c1ccc(Cl)c([N+](=O)[O-])c1)c1ccc(C)o1,-13%,?,-36%[12.7 µM],79µM*,?,43%
CCOC(=O)c1ccc(N2Cc3ccccc3C2=N)cc1,-4%,-21%,6%,13%,9%,48%
COc1ccc(NC(=O)c2nc[nH]c2C(=O)Nc2ccccc2C)cc1,12%,0%,-2%,-9%,-18%,45%
COc1cc2nc(CSCC(=O)N3CCCC3)[nH]c(=O)c2cc1OC,·,21%,·,·,·,·
CC[n+]1ccc(C)c2cc(SC(F)(F)F)ccc21,5%,·,7.9µM*,-17%,-22%,60%
O=C(O)c1nn(Cc2ccccc2)c(=O)c2ccccc12,·,-23%,·,·,·,·
CCc1nc(NCc2cccs2)c2nnn(Cc3ccccc3)c2n1,·,-1%,·,·,·,·
N#CC(=C1CCCC1)c1nc(-c2ccccc2O)cs1,?,·,35µM*,-32%,-23%,6%
COc1ccc(CN2CCN(C(=O)c3ccco3)CC2)c(OC)c1OC,·,0%,·,·,25µM*,?
SMILES,Sfp inh,ALOX12 inh,G9a block,BAZ2B block,JMJD2A Tudor inh,HP1b chromo inh
COc1ccc(Cc2n[nH]c(=S)n2CC(C)C)cc1,·,14µM*,·,·,·,·
Cc1cc(O)c(C=Nc2cccc(Cl)c2)c(=O)o1,-13%,-9%,?,-7%,-29%,28%
O=C(O)/C=C\C(=O)Nc1cccc(NC(=O)c2ccccc2)c1,-10%,-8%,·,?,-23%,47%
Cc1ccc(S(=O)(=O)CCC(=O)c2ccc(F)cc2)cc1,6%,0%,126%,8%,-3%,49%
C=CCNC(=S)N/N=C(\C)c1cccc(OC)c1,5%,?,29%[59 µM],-34%,-30%,-5%
Cc1n[nH]c(C)c1S(=O)(=O)Nc1ncn(Cc2c(F)cccc2Cl)n1,·,2%,·,·,·,·
CN1CCN(CCCN(Cc2ccco2)C(=S)Nc2ccc(Cl)cc2)CC1,14%,0%,-41%,10%,-23%,15%
CN(C)c1ccc(NC(=O)C2CCCN(S(=O)(=O)c3ccccc3)C2)cc1 (stereo unspecified),-2%,?,8.9µM*,?,-23%[57.1 µM],12%
Cc1cc(C)c2ccc(N)nc2c1O,15%,?,?,10%,-6%[57.1 µM],13%
N[C@@H](Cc1ccccc1)C(=O)N1CCC(C(=O)N[C@@H](CCC(=O)O)C(=O)O)CC1,-3%,?,79µM*,1%,18µM*,19%
CCc1cc2c(=O)c(-c3nc4ccccc4n3C)c(COCC(=O)O)oc2cc1O,13%,18%,-2%[59 µM],?,?,18%
Cc1cccc(NC(=O)CN2C(=S)NC(C)(C)CC2C)c1 (stereo unspecified),-11%,?,20µM*,2%,-10%,-1%
CCOC(=O)c1[nH]c2cc(OC)c(OC)cc2c1NC(=O)CN1CCN(C)CC1,1%,·,?,-3%,·,·
COc1ccc(C(=O)/C(=C/c2ccccn2)c2nc3ccccc3o2)cc1,·,1%,·,·,·,·
CCn1c(C(=O)N2CCc3ccccc3C2)cc2oc3ccccc3c21,?,0%,?,50µM*,?,-23%
CC(C)NC(=O)/C(=C/c1ccco1)c1ccccc1,-46%,6%,·,-7%,-9%,10%
Cn1cnc2cc(-c3cccc4[nH]ccc34)cc(C(=O)NCc3cccnc3)c21,·,-32%[176 µM],·,·,·,·
COc1ccc(CCC(C)Nc2ccccc2F)cc1 (stereo unspecified),-10%,-4%,34%[59 µM],62%,72%,137%
C[N+]1(CC(=O)OCCCC2CCCCC2)CCOCC1,·,11µM*,·,·,·,·
COc1ccc(N2CCN(c3ccc(N4C(=O)COCC4=O)cc3[N+](=O)[O-])CC2)cc1,12%,-1%,50µM*,?,-32%,-14%
CC(C)(C)C1CCC(=NNC(=O)Cc2ccccc2)CC1 (stereo unspecified),·,41%,·,·,·,·
NCCCC[C@@H]1NC(=O)c2cc([N+](=O)[O-])cc(I)c2SC[C@@H](C(=O)NCC(N)=O)NC(=O)CNC1=O,26%,·,32µM*,-9%,-22%,50%
S=C(NCc1ccccc1)Nc1ccc2ccccc2c1,4%,?,11%,-27%,-27%,16%
COc1ccc(OC)c(C(=O)c2ccc(C(=O)c3cc(OC)ccc3OC)cc2)c1,?,7%,29%[12.7 µM],-2%,-15%,12%

# Compound activity: PubChem, National Center for Advancing Translational Sciences (NCATS)
